# Data as given in PubChem BioAssay.
# Calls of active or inactive are those of the source. Unless noted, how the calls were made is not given here.
# Assays:
# [1] = anti-His antibody binders, primary screen, artefact control for SMM control protein annotation, biochemical, small-molecule microarray, 635 nm fluorescence (AID 1128); conditions: anti-His Alexa647 antibody binding, higher = more signal;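 further: score merges feature fluorescence with signal-to-noise for each printed compound spot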
# [2] = test system: Human papillomavirus type 1a E7 protein (residues 1-88); test: HPV1a E7 small-molecule binders, primary screen, biochemical, small-molecule microarray, residues 1-88, 635 nm (AID 1129); conditions: small-molecule microarray binding, fluorescence 635 nm; higher = more signal
# [3] = biological target: Focal adhesion kinase 1 (Homo sapiens) (UniProt Q05397); test: small-molecule microarray binders of FAK, primary screen, biochemical, 635/667 nm fluorescence, BSA, DTT (AID 1130); conditions: PTK2 binding, 635 nm fluorescence, higher = more signal;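 further: composite of spot emission at 667 nm and signal to noise over triplicate slides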
# Focal adhesion kinase 1 (Homo sapiens), sequence (Q05397 whole entry, looked up): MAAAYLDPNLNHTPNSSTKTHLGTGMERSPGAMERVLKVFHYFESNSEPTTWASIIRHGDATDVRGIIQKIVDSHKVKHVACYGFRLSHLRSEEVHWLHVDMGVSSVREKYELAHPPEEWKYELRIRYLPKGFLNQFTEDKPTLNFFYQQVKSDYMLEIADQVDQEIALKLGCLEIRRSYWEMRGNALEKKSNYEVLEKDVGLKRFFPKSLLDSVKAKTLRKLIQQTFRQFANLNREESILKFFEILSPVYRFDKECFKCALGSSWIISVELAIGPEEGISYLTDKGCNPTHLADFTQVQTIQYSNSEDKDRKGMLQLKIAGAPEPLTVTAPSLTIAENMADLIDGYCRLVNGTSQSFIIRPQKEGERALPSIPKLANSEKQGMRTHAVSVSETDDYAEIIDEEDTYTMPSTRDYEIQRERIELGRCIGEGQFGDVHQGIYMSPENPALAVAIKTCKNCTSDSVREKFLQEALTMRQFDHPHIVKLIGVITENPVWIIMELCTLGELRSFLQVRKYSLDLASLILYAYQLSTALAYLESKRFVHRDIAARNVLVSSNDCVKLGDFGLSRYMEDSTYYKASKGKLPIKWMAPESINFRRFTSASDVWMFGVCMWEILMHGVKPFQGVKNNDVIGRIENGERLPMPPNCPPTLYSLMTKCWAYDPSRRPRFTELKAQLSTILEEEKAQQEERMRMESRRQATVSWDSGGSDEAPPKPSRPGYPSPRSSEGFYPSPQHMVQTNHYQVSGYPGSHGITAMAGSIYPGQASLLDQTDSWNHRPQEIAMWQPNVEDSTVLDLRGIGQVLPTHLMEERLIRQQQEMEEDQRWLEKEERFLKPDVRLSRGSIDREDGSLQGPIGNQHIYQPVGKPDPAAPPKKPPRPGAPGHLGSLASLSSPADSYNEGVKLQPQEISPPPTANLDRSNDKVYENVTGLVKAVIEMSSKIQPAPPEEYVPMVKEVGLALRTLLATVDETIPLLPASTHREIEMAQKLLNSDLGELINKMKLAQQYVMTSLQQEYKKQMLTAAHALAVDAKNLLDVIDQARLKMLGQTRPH
# [4] = test system: Fibrinogen (Alexa647-labelled); test: fibrinogen binders on compound microarrays, profiling panel, artefact control for SMM control-protein annotation, biochemical, small-molecule microarray, 635/667 nm fluorescence (AID 1131); conditions: fibrinogen-A647 binding fluorescence, higher = more signal;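 further: z-score merges 667 nm fluorescence with per-spot signal-to-noise over triplicate slides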
# [5] = biological target: Follistatin (Homo sapiens) (UniProt P19883); test: follistatin binders on small-molecule microarrays, primary screen, biochemical, small-molecule microarray, 635/667 nm fluorescence (AID 1132); conditions: FST binding, 635 nm fluorescence, higher = more signal
# Follistatin (Homo sapiens), sequence (P19883 whole entry, looked up): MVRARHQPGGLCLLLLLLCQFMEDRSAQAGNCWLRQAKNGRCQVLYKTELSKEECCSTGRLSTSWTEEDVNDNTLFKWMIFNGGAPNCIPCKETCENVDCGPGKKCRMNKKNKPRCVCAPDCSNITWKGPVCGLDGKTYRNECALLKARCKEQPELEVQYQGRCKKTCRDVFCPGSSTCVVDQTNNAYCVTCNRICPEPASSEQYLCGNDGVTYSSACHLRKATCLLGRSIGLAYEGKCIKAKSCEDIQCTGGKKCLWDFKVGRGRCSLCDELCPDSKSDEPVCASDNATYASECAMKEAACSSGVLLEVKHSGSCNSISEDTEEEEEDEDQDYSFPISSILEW
# [6] = biological target: Fibroblast growth factor 2 (Homo sapiens) (UniProt P09038); test: FGF2 binders on small-molecule microarrays, primary screen, biochemical, small-molecule microarray, 635/667 nm fluorescence (AID 1133); conditions: small-molecule microarray binding, FGF2, fluorescence 635/667; higher = more signal
# Fibroblast growth factor 2 (Homo sapiens), sequence (P09038 whole entry, looked up): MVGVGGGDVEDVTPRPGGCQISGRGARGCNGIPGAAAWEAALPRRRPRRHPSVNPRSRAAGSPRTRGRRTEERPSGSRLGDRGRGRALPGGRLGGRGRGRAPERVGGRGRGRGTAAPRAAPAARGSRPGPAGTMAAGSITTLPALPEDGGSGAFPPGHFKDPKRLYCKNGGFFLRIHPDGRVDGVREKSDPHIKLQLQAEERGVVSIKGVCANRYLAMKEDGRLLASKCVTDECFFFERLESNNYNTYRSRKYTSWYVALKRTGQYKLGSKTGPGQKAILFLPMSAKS
# [7] = mitochondrial membrane potential change in A549 cells, profiling panel, cell-based, JC-1 fluorescence, basal, 24 h, 100 nL (AID 1138); conditions: higher = more signal;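 further: A549 lung adenocarcinoma cells under basal conditions with no added stimulus; test concentration not given here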
# Lefty1 = Lefty1 binders on small-molecule microarrays, primary screen, biochemical, small-molecule microarray, 635/667 nm fluorescence (AID 1139); conditions: small-molecule microarray binding, fluorescence 635/667; higher = more signal
# [8] = test system: wheat germ agglutinin (Triticum aestivum), Alexa647-labelled; test: wheat germ agglutinin binders on compound microarrays, profiling panel, artefact control for SMM control-protein annotation, biochemical, small-molecule microarray, 635/667 nm fluorescence (AID 1140); conditions: WGA-A647 binding, 635 nm fluorescence, higher = more signal;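 further: score merges 667 nm feature emission with signal to noise over triplicate slides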
# [9] = biological target: Luciferin 4-monooxygenase (Photinus pyralis) (UniProt P08659); test: firefly luciferase enzyme inhibitors, primary screen, biochemical, luminescence, purified enzyme, 2006 set (AID 1141); conditions: SteadyGlo luminescence, 30 min, higher = more signal, called active from +8 up or from −8 down;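 further: cell-free assay with purified firefly luciferase at 100 ng per well in PBS; test concentration not given here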
# Luciferin 4-monooxygenase (Photinus pyralis), sequence (P08659 whole entry, looked up): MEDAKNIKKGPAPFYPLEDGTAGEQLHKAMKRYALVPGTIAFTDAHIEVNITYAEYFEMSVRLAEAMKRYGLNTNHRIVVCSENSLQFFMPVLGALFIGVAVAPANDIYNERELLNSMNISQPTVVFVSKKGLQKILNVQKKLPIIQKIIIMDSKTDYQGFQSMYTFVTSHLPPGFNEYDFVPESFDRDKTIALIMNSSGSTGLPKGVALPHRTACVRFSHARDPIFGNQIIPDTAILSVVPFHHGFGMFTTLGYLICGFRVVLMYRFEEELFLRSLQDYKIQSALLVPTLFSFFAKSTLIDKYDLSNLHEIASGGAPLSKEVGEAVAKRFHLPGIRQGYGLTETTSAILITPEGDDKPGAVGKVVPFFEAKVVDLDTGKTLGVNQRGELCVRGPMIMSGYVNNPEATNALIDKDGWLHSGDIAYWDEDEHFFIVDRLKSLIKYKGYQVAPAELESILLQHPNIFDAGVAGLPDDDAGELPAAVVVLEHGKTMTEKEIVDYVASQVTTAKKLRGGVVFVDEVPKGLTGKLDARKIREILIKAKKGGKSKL
# [10] = test system: Wnt5a (protein binding on small-molecule microarray); test: Wnt5a binders on small-molecule microarray, primary screen, biophysical, 635/667 nm fluorescence (AID 1142); conditions: 635 nm fluorescence, higher = more signal;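 further: fluorescence read at 667 nm with signal to noise per printed feature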
# [11] = cell viability in Huh7 cells, primary screen, cytotoxicity control for HCV replication inhibitor project, CellTiter-Glo luminescence, basal, 48 h (AID 1143); conditions: Huh7 HCV replicon, higher = more signal, called active from +8 up or from −8 down;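 further: Huh7 hepatoma cells carrying a hepatitis C replication reporter with no stimulus; test concentration not given here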
# [12] = P. aeruginosa biofilm formation inhibitors, primary screen, PAO1 strain, BacTiter-Glo luminescence, LB-PBS (AID 1144); conditions: 12 h, higher = more signal
# [13] = CREB reporter modulators without forskolin, primary screen, cell-based, PC12, CRE-LacZ reporter, unstimulated (AID 1145); conditions: no forskolin, luminescence, 4.5 h, higher = more signal, called active from +8 up or from −8 down
# [14] = CREB reporter modulators under forskolin, primary screen, cell-based, PC12, CRE-LacZ reporter, forskolin-stimulated (AID 1146); conditions: luminescence, 4.5 h, higher = more signal, called active from +8 up or from −8 down;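 further: PC12 cells with 6xCRE LacZ reporter stimulated by forskolin 10 µM; beta-galactosidase reporter signal reflecting CREB driven transcription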
# [15] = biological target: Streptavidin (Streptomyces avidinii) (UniProt P22629); test: streptavidin binders on small-molecule microarray, primary screen, artefact control for SMM compound annotation, biophysical, 635/667 nm fluorescence (AID 1147); conditions: streptavidin binding, higher = more signal;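 further: signal reflects streptavidin binding to arrayed compounds as a control protein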
# Streptavidin (Streptomyces avidinii), sequence (P22629 whole entry, looked up): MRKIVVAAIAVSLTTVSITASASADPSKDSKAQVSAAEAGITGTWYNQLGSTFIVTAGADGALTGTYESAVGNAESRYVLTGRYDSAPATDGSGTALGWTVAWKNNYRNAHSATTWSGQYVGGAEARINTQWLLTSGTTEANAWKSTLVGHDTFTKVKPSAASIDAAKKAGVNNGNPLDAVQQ
# [16] = small-molecule binders of probe aInhba, primary screen, biochemical, small-molecule microarray, 635/667 nm fluorescence (AID 1148); conditions: higher = more signal;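 further: score merges 667nm spot fluorescence with signal-to-noise for antibody binding to printed compounds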
# Torsin-1A (Homo sapiens) [17] = biological target: Torsin-1A (Homo sapiens) (UniProt O14656); test: torsin A binders from cell lysate, primary screen, small-molecule microarray, wild-type, 635/667 nm (AID 1149); conditions: COS7 hTOR1A-WT lysate, 635 nm fluorescence, higher = more signal
# Torsin-1A (Homo sapiens), sequence (O14656 whole entry, looked up): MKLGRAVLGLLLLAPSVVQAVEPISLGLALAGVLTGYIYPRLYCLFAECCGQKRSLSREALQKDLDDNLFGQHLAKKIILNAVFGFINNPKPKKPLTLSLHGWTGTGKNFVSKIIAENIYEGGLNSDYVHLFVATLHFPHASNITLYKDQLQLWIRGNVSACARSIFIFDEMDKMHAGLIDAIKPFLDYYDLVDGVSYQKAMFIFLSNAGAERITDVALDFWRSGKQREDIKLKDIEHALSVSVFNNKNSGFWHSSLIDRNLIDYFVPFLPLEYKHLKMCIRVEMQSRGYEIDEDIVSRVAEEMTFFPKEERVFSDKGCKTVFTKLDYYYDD
# Torsin-1A (Homo sapiens) [18] = biological target: Torsin-1A (Homo sapiens) (UniProt O14656); test: small-molecule binders of mutant TOR1A in lysate, primary screen, cell lysate, small-molecule microarray, COS7 lysate, 635/667 nm fluorescence (AID 1150); conditions: COS7 hTOR1A mutant lysate, 635 nm fluorescence, higher = more signal;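 further: score pools 667 nm emission and signal to noise measuring lysate protein binding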
# [19] = test system: Sonic hedgehog protein (Shh); test: small-molecule binders of Shh protein, primary screen, biochemical, small-molecule microarray, 635/667 nm fluorescence (AID 1151); conditions: small-molecule microarray binding, 635 nm fluorescence; higher = more signal;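 further: Shh protein binding to compounds spotted on small-molecule microarray slides; score combines spot fluorescence intensity with signal-to-noise across triplicate slides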
SMILES,composite z-score [1],composite z-score [2],composite z-score [3],composite z-score [4],composite z-score [5],composite z-score [6],z-score [7],composite z-score (Lefty1),composite z-score [8],z-score [9],composite z-score [10],z-score [11],z-score [12],z-score [13],z-score [14],composite z-score [15],composite z-score [16],composite z-score (Torsin-1A (Homo sapiens) [17]),composite z-score (Torsin-1A (Homo sapiens) [18]),composite z-score [19]
CO[C@]12C=C(Br)[C@@H](C[C@@H]1c1cccc(C)c1)[C@@]1(CO1)C2=O,0.177,-0.322,-0.129,-0.407,0.415,0.391,-0.645,0.802,-0.0489,1.02 (inactive),-0.161,-0.795 (inactive),-0.863 (inactive),0.223 (inactive),5.27 (inactive),-0.433,-0.154,-0.436,-0.407,0.841
O=C(NCC(F)(F)F)[C@@H]1c2ccccc2C(=O)N(Cc2cc(F)cc(C(F)(F)F)c2)[C@H]1c1ccc(CO)cc1,0.44,-0.178,-0.385,-0.78,-0.682,-0.843,-1.37,-1.24,-0.948,1.08 (inactive),-0.328,-1.77 (inactive),-1.38 (inactive),-0.529 (inactive),0.861 (inactive),-1.24,-0.128,-1.73,-1.22,-1.09
Cc1ccc(S[C@]2(C(=O)NCC(F)(F)F)CC(=O)N(Cc3ccccc3C(F)(F)F)[C@@H]2c2ccc(CO)cc2I)cc1,-0.227,-0.727,-0.604,-0.992,-0.638,-1.08,1.17,-0.745,-0.154,0.84 (inactive),-0.0722,-1.26 (inactive),-0.235 (inactive),-0.671 (inactive),0.622 (inactive),-0.619,-0.024,-2.42,-1.67,-0.402
CN1C(=O)C2C=CC(C(O)c3ccccn3)N(N(c3ccccc3)c3ccccc3)C2C1=O (stereo not given),0.375,0.669,0.0673,0.66,0.82,0.397,0.613,0.0714,0.747,-0.009 (inactive),0.485,0.346 (inactive),-1.26 (inactive),0.0569 (inactive),-0.164 (inactive),-0.0902,0.167,0.678,0.291,0.424
